Screening data deposited in PubChem BioAssay by NMMLSC.
Shown are actives, neighbours in structure and some others; about 2.5% of the full set was active somewhere.
MEKK2wt PB1 HTS: raises or lowers MEK5 binding to wildtype human MEKK2 PB1 domain | binding response (% of control), % at 10 µM | AID 1531 | bead flow cytometry, Alexa488-MEK5 binding to MEKK2 WT; actives lie on both sides | 290,000 compounds, 1.1% hits; in the data active = binding response below about 67% or above about 130%
MEKK3 PB1 HTS: raises or lowers MEK5 binding to the human MEKK3 PB1 domain | Q99759 | bead-based flow cytometry, Alexa488-MEK5 binding to MEKK3; actives lie on both sides; 0 = blocked by unlabeled MEK5, 100 = vehicle | binding response (% of control), % at 10 µM | 290,000 compounds, 1.4% hits;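 active = binding response more than 3 SD above or below the average of its plate-row segment, actives on both sides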;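 note: Alexa488 bead fluorescence after subtracting the streptavidin-only scavenger bead signal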
MEKK2 mut-MEK5: signal of MEK5 binding to mutant human MEKK2 PB1 domain. bead flow cytometry, Alexa488-MEK5 binding to MEKK2 mutant. percent response, % at 10 µM. 290,000 compounds, 0.35% hits. AID 1530; in the data active = percent response above about 24%, passing the limit was not always enough
GRK2 aptamer HTS: blocks RNA aptamer binding to human GRK2 | 330,000 compounds, 0.59% hits | inhibition of aptamer binding, % at 10 µM | bead flow cytometry, FAM-aptamer displacement from GRK2 | P25098;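 active = inhibition of aptamer binding above 40%, roughly 3 SD of noise, on plates passing a quality check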;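 note: median bead fluorescence of bound FAM aptamer so fluorescent compounds give negative values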
Target sequence (P25098 whole entry, looked up): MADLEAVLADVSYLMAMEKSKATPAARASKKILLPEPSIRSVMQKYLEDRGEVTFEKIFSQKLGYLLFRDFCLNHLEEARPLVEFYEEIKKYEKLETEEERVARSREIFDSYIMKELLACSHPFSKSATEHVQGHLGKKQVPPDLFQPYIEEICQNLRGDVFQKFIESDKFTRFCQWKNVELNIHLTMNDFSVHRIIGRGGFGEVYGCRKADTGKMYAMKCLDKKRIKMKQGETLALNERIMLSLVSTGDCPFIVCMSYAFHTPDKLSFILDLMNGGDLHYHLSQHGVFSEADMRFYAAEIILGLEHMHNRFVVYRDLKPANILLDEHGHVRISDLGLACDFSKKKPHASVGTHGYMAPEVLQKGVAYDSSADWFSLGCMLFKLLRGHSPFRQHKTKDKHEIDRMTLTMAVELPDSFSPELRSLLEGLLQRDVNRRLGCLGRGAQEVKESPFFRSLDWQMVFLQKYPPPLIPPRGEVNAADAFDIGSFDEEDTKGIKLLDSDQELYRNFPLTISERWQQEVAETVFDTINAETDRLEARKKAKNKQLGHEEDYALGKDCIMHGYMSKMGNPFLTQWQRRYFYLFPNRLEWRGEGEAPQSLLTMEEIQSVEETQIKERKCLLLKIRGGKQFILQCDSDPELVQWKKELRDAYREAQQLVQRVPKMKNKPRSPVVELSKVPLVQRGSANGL
MEKK2wt confirm: raises or lowers MEK5 binding to wildtype human MEKK2, retest; shares compounds with MEKK3 PB1 HTS; bead flow cytometry, Alexa488-MEK5 binding to MEKK2 WT; actives lie on both sides; binding response (% of control), % at 10 µM; 5,900 compounds, 2.4% hits; AID 1892; in the data active = binding response below about 16% or above about 210%; inactive = in between
MEKK2mut-MEK5: signal of MEK5 binding to mutant human MEKK2, retest | shares compounds with MEKK3 PB1 HTS | bead flow cytometry, Alexa488-MEK5 binding to MEKK2 mutant | percent response, % at 10 µM | 5,900 compounds, 2% hits | AID 1893; in the data active = percent response mostly above about 71%, no sharp cut-off; inactive = mostly below about 38%;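 note: higher means compound restores mutant binding toward wildtype level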
MEKK3 confirm: confirmation of inhibitors of MEK5 binding to human MEKK3. bead flow cytometry, Alexa488-MEK5 binding to MEKK3; active compounds read low. 5,900 compounds, 1.8% hits. shares compounds with MEKK3 PB1 HTS. binding response (% of control), % at 10 µM;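 active = binding response below 72% of control, or above a set upper limit, though filed actives all read lower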;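 note: 100% = DMSO only wells and 0% = binding blocked by excess unlabeled MEK5; lower values mean stronger disruption of MEK5 binding to MEKK3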
The depositor's hits bear a star; / = not tested or not shown; [ ] = remark or other dose.

SMILES | MEKK2wt PB1 HTS | MEKK3 PB1 HTS | MEKK2 mut-MEK5 | GRK2 aptamer HTS | MEKK2wt confirm | MEKK2mut-MEK5 | MEKK3 confirm
Clc1ccc(-c2cn(-c3ccccc3)c3[n+]2CCS3)cc1 | 94 | 105 | -10 | 0 | / | / | /
CC(=O)N1CCN(C(=O)CCC(=O)O)CC1 | 7.0*[inhibitor] | 19*[inhibitor] | -6 | 0 | 105 | 8 | 107
C/C(=N\Nc1cc(N2CCCCC2)nc(C)n1)c1ccc(Br)cc1 | 183* | 118 | 45* | 1 | 159 | 29 | 105
Cc1ccc(NC(=O)c2cccs2)cc1 | 95 | 98 | -4 | 3 | / | / | /
CC1(OC(=O)CCc2ccccc2)C(=O)C=C2C=C(c3ccc(C#N)cc3)N(C3CC3)C=C2C1=O (stereo not drawn) | 140* | 125 | 4 | 0 | 97 | -1 | 101
Cc1ccc(CN2CCNC(=O)C2CC(=O)NC2CCCCCC2)cc1 (stereo not drawn) | 127 | 108 | 24* | 0 | 143 | 36 | 107
CCCN(Cc1cc2ccccc2[nH]c1=O)C(=O)c1cccc([N+](=O)[O-])c1 | 114 | 121 | 17 | 0 | / | / | /
CCOC(=O)c1cc(C)sc1/N=C/C1=C(O)CCCC1=O | 108 | 131* | 1 | 0 | 107 | 9 | 109
O=C(CCC(=O)Nc1ccc(Cl)cc1Cl)NNC(=O)[C@@H]1CCCC[C@@H]1C(=O)O | 1.0*[inhibitor] | 1.0*[inhibitor] | -21 | 3 | 93 | -8 | 95
COc1ccccc1C(=O)NCCSCc1c(F)cccc1Cl | 103 | 103 | 2 | 0 | / | / | /
Cc1ccccc1NC(=O)c1nc2nccc(C)n2n1 | 91 | 69*[inhibitor] | -3 | 1 | 110 | -2 | 102
Cc1ccc(OCC(O)CNS(=O)(=O)c2ccccc2C(=O)O)cc1 (stereo not drawn) | 90 | 71*[inhibitor] | -4 | 0 | 100 | 2 | 102
COc1cccc(Nc2c3c(nc4c(-c5ccccc5)c(C)nn24)CCC3)c1 | 115 | 132* | 1 | 0 | 30 | -19 | 56*
NC(=O)c1ccc(-n2nnnc2SCC(=O)Nc2ccccc2)cc1 | 104 | 105 | 2 | 0 | / | / | /
Cc1nc2c(-c3ccc(F)cc3)c(C)nn2c(C)c1CCC(=O)Nc1ccccc1 | 83 | 81 | -20 | 2 | / | / | /
CCOc1ccc(N2CC(C(=O)NCCCN3CCOCC3)CC2=O)cc1 (stereo not drawn) | 3.0*[inhibitor] | 2.0*[inhibitor] | -21 | 0 | 102 | 7 | 105
CCCNS(=O)(=O)c1ccc(OCC(=O)N2CCOCC2)cc1 | 88 | 69*[inhibitor] | -5 | 0 | 99 | -2 | 101
COc1ccc(CCNC(=O)CSc2ccc3ccccc3c2)cc1OC | 111 | 113 | 4 | 0 | / | / | /
CCC(C)NC(=O)c1ccc(C(=O)c2ccccc2)cc1 (stereo not drawn) | 92 | 95 | -2 | 1 | / | / | /
COc1ccc(Nc2nc(Nc3ccc(OC)cc3)nc(-n3[nH]c(=O)c(C)c3C)n2)cc1 | 102 | 103 | 0 | 0 | / | / | /
Cc1ccc(SC[C@H](Cc2ccccc2)N2CCN(CCc3ccccc3)CCC2=O)cc1 | 142* | 86 | 8 | 2 | 124 | 37 | 105
CC(=O)Nc1sc(N/N=C\c2cccc(Cl)c2)nc1-c1cccs1 | 109 | 98 | 17 | 0 | / | / | /
O=Cc1c(-c2ccc(F)cc2)nc2ccccn12 | 112 | 126 | 0 | 1 | / | / | /
O=C1C(=Cc2ccc(Br)o2)C(=O)c2ccccc21 | 98 | 138* | 0 | 7 | 105 | 1 | 106
Cc1ccc(S(=O)(=O)N(CC(=O)N=Nc2c(O)[nH]c3ccccc23)c2cccc(C)c2)cc1 | 102 | 150* | 0 | 3 | 95 | -6 | 102
